Results: PubChem BioAssay (NCI)
About 83,000 compounds went through this panel and 20% of them were active in at least one assay; those are over-represented in the sample as a whole.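 Single-concentration screen, 48 h exposure, 96-well plates. Endpoint: percent growth. Below 10 = active.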 Unmarked numbers belong to inactive results. Calls of active or inactive are those of the source.

Assays:
Test in all cases: NCI-60 one-dose screen, 48 h (100 = growth as untreated, 0 = no growth, -100 = all killed)
Settings in all cases: 10 µM unless noted
[1] = tested on: T-47D breast
[2] = tested on: BT-549 breast
[3] = tested on: MDA-MB-435 melanoma
[4] = tested on: SW-620 colon
[5] = tested on: MCF7 breast
[6] = tested on: HCT-116 colon
[7] = tested on: HCC-2998 colon
[8] = tested on: KM12 colon

Structure (SMILES)	growth [1] [%]	growth [2] [%]	growth [3]	growth [4] [%]	growth [5]	growth [6] [%]	growth [7]	growth [8]
CC(=O)NCNC(C)=O	108	100	107%	107	94%	104	113%	117%
O=C(O)Cc1ccccn1	110	101	104%	105	100%	104	111%	104%
O=[n+]1ccn([O-])c2ccccc21	92.4	92.5	101%	93.9	95.8%	95.7	108%	99%
Cc1ccc(C)c2c1CCC2=O	103	97.6	93.3%	93.5	94.7%	93.1	96.7%	100%
Cc1cc(C)cc(OCC(=O)O)c1	96.6	97.9	104%	109	97.7%	96.9	102%	110%
CS(=O)CC(=N\O)/C(CS(C)=O)=N\O (stereo unspecified)	108	106	106%	101	90.7%	102	105%	102%
CN(C)Cc1ccccn1	102	101	103%	103	97%	99.8	119%	111%
CC12CCC3c4ccc(O)cc4CCC3C1CCC2=O (stereo unspecified)	103	89.2	112%	110	128%	95.3	102%	109%
CCOC(=O)c1ccc(Nc2sc(C(=O)c3ccc(Br)cc3)c(N)c2C#N)cc1	28	50.9	-61.9% (active)	25.6	9% (active)	26.9	66.1%	21.7%
CCOP(=O)(OCC)/C(=C\N1C(=O)CC(=O)NC1=S)C(=O)OC	95	116	102%	101	94.7%	115	85.7%	105%
Cc1cc(Nc2ccc3c(c2)OCO3)c2cc3c(cc2n1)OCO3	44.6	69.8	-68.2% (active)	10.3	7.08% (active)	23	45.7%	9.98% (active)
CCCCCCCCCCCCCCCCOc1ccccc1NC(=O)CC(C)=O	111	90.9	102%	110	91.9%	97.5	104%	94.5%
CCCCOC(=O)c1ccccc1O	107	109	97.5%	101	98%	109	122%	106%
CC(=O)Nc1ccc(O)c(C)c1	95.9	112	108%	106	99.9%	99.1	106%	106%
CCN(CC)CCCC(C)NC(=S)N/N=C(\C)c1ccccn1 (stereo unspecified)	56.7	65.5	54.8%	47.5	25.7%	23.9	56.8%	36.4%
COc1ccc(C(=O)C(=O)c2ccccc2)cc1	104	112	95.1%	100	103%	105	104%	102%
C=C1SC(=Nc2c(C)cccc2C)N(c2nc(Cl)nc(Cl)n2)C12CCCCC2	101	91.6	93.5%	112	103%	93.7	111%	103%
COC(CCCl)c1ccc(Cl)cc1 (stereo unspecified)	98.1	102	107%	100	99%	103	106%	102%
S=C=Nc1ccc2ccccc2c1	108	96.2	101%	105	101%	103	95.7%	104%
O=S(=O)(O)c1ccc(O)c(C2CCCCC2)c1	89.1	98.2	102%	108	91.8%	92.7	113%	105%
CCC(C)C1CCC(O)CC1 (stereo unspecified)	104	98.5	103%	107	100%	101	107%	105%
Nc1ccc2ccccc2c1-c1c(N)ccc2ccccc12	32.2	61.5	-4.5% (active)	24.3	19.6%	24.9	66.3%	25.7%
CCCCCCCCCCCCSC1=C(Cl)C(=O)C(OC)=C(OC)C1=O	14.1	58.3	25.9%	27.5	6.48% (active)	16	4.65% (active)	24.4%
CC(=O)NC(CCc1ccc(Cl)c(Cl)c1)c1cccc(O)c(=O)c1 (stereo unspecified)	17.7	19.3	21.5%	23.8	19.3%	15.9	22.6%	18.1%

Structure (SMILES)	growth [1] [%]	growth [2] [%]	growth [3]	growth [4] [%]	growth [5]	growth [6] [%]	growth [7]	growth [8]
CCC1CCC(C)NC1 (stereo unspecified)	106	101	104%	96.9	95%	98.8	106%	97.6%
CCCCN(C(=O)CC)c1ccccc1	110	104	108%	98.7	100%	99.8	112%	102%
ClCC(Cl)C1CCC(Cl)C(Cl)C1 (stereo unspecified)	100	103	107%	105	87.1%	95.6	101%	105%
C/C=C/C1OCC(CC)C(CCC)O1 (stereo unspecified)	107	108	107%	105	95.8%	103	124%	102%
O=C1NC(=O)/C(=C\c2ccncc2)N1	101	99.5	96%	99	94.9%	89.6	133%	86.9%
C=CCc1cc(OC)c(OC)c(OC)c1	108	96.1	108%	91.8	113%	99.1	100%	88.7%
CN(C)c1ncnc2c1cnn2C	88.2	99.9	103%	98.7	94%	105	98%	104%
Nc1nc2nnc(-c3ccccc3)c(-c3ccccc3)n2n1	84.7	103	106%	97.9	98.7%	102	93.1%	132%
O=S(Cc1ccccc1)/C(=C/NC(=S)Nc1cc(Cl)ccc1Cl)c1ccccc1 (stereo unspecified)	104	96.5	108%	107	96.9%	109	103%	100%
CCN1CCCC(N2c3ccccc3Sc3ccccc32)C1 (stereo unspecified)	95.6	116	109%	105	105%	90.3	103%	102%
C[n+]1cc2cc3c(cc2c2ccccc21)OCO3	39.8	20	64.9%	56.5	24.5%	40.3	54.7%	12.9%
Nc1ncnc(Nc2ccc(C(F)(F)F)cc2)n1	96.8	98.2	99.9%	109	96.6%	95.3	101%	105%
C=COC(=O)CCOCC(CC)CCCC (stereo unspecified)	95.9	93.6	99.2%	105	96.3%	101	105%	99.9%
Nc1nc(N)nc(N2CCCCC2)n1	101	106	115%	106	104%	106	106%	101%
BrCc1cccc(C[P+](c2ccccc2)(c2ccccc2)c2ccccc2)c1	28.2	93.1	18%	25.4	53.3%	22.2	33.1%	30.2%
CCOC(=O)CNC	97.2	109	98.7%	98.2	93.8%	108	96%	107%
CC(=O)C[n+]1ccc(C)cc1Sc1ccccc1C	82.2	90	101%	100	90.3%	92.9	108%	94.1%
O=Cc1ccc(F)cc1	94.6	100	97.9%	92.8	92.6%	101	104%	109%
Cc1cc(CC(=O)NCCO)n(CCO)c(=O)c1	84.1	111	107%	98	102%	97.5	103%	107%
NCC(O)C(O)C(O)C(O)CO (stereo unspecified)	84.1	91.3	100%	97.2	97.1%	86.4	99.1%	98.5%
O=C(NCCc1ccccc1)/C(=C\c1ccc(Cl)cc1Cl)NC(=O)c1ccccc1	98.1	104	96.6%	95.7	91.9%	99.7	113%	93.4%
CCCC(=O)c1cccs1	86.6	101	104%	101	94.3%	100	99.8%	105%
O=C(c1ccccc1O)N1CCCC1	95.6	88.9	103%	100	90.6%	88.5	101%	107%
